This is an account of results in PubChem BioAssay AID463082 (The Scripps Research Institute Molecular Screening Center, 2010).

Hit rate of the full screen: of about 330,000 compounds, about 4,900 (1.5%) were called active.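 The calls were made as follows: active = inhibition above the mean inhibition across the screen plus 3 SD (cut at about 25% in these data); inactive = the rest.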 Many of the other results were omitted from the sample, so actives are more common in it than they were.

Sequence of Platelet-activating factor acetylhydrolase (Homo sapiens) (Q13093 whole entry, looked up): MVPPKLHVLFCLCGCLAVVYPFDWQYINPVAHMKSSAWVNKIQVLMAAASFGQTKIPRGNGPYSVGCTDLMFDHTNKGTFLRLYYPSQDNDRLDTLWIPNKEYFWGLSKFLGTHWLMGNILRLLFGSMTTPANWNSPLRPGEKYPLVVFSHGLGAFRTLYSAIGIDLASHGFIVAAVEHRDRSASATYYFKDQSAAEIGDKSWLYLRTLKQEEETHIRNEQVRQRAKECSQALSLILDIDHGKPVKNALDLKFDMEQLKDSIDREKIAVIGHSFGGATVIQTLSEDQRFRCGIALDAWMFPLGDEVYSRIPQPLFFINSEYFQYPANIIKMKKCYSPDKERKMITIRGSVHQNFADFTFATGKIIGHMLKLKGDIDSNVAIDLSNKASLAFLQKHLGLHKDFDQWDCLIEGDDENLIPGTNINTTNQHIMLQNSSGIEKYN

The experiment addresses Platelet-activating factor acetylhydrolase (Homo sapiens) (UniProt Q13093). The experiment is described as follows: inhibition of plasma PAF acetylhydrolase – biochemical, fluorescence polarization, human, primary screen (AID 463082).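 Also: inhibitors block binding of the rhodamine activity-based probe so polarization drops; 0% = enzyme with DMSO and 100% = wells lacking pPAFAH.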 The note with it: recombinant pPAFAH, FP-rhodamine probe fluorescence polarization; at 3.39 µM; stronger effect = higher value. A general note: Fluorescence polarisation rises when a labelled molecule tumbles more slowly, as on binding a larger partner.
The inhibition is the change of the read-out against control, counted positive when it falls. Turning to `COc1ccccc1N(CC(=O)Nc1ccc(C)cc1Cl)S(=O)(=O)c1cccs1`, the inhibition was 6.13% (inactive).

Take `Cc1cc(C)cc(NS(=O)(=O)c2ccc(F)cc2)c1`: the inhibition is 5.58% (inactive).

Take `Cc1cc(NC(=O)CSC2=NS(=O)(=O)c3cc(Cl)ccc3N2)no1`: the inhibition was -4.37% (inactive).

For the molecule `COc1ccc(OCC(=O)NCCc2ccc(S(N)(=O)=O)cc2)cc1`, the inhibition was -2.47% (inactive).

Consider `O=C(COc1ccc(S(=O)(=O)NCc2ccccc2)cc1)N1CCOCC1`, for which the inhibition was 4.78% (inactive).

For `CCc1nc2sc(C(=O)O)c(N)c2c2c1CCCC2`, the inhibition is 1.17% (inactive).

`Cc1cc(C)c2nc(SCC(=O)N(C)C3CCS(=O)(=O)C3)cc(C)c2c1` (stereo not drawn): the inhibition is 4.97% (inactive).

`OCCC1CN(Cc2cccc(O)c2)CCN1CCc1ccccc1` (stereo not drawn): the inhibition is -5.11% (inactive).

As to `CCC(=O)c1ccc(OCC(=O)Nc2ccc(N3CCCCC3)cc2)cc1`, the inhibition was 3.34% (inactive).

Take `COc1ccc(-n2cc(-c3ccccc3)c3c(=S)nc[nH]c32)cc1`: the inhibition was 16.5% (inactive).

With `Cc1cc(C(=O)CSc2nc(N)cc(=O)[nH]2)c(C)n1CCc1ccc(Cl)cc1`, the inhibition is 69.6% (active).

For `COc1cnc(-c2ccccn2)nc1Oc1ccc(C(C)(C)C)cc1`, the inhibition is 3.59% (inactive).

Turning to `CC1Cc2ccccc2N1S(=O)(=O)c1cccc(C(=O)OCC(=O)N2CCOCC2)c1` (stereo not drawn), the inhibition was 8.16% (inactive).

Take `S=c1nccc(-c2cc(Cl)sc2Cl)[nH]1`: the inhibition was 4.56% (inactive).

On to `C/C(=N\Nc1cccc(C(=O)O)c1)c1ccc2c(c1)Nc1ccccc1S2`, for which the inhibition was 32.8% (active).

Turning to `COc1ccccc1C(=O)Nc1ccc(Nc2ccccc2)cc1`, the inhibition is 2.35% (inactive).

Turning to `COc1ccc(/C=C2\SC(=S)N(CCCC(=O)NC3CCCC3)C2=O)cc1OC`, the inhibition is -4.96% (inactive).

Take `CCOC(=O)c1c(N=CN(C)C)c(C#N)c2n1CCCC2`: the inhibition is -0.32% (inactive).

For `O=C(Nc1ccc(F)c([N+](=O)[O-])c1)C1CCCO1` (stereo not drawn), the inhibition is -1.09% (inactive).

On to `CC(CC(=O)N1CCN(c2ccccc2)CC1)c1ccccc1` (stereo not drawn), for which the inhibition was 0.04% (inactive).

`Cc1ccc(-c2noc(CSc3nnc(-c4ccccc4)n3C)n2)cc1`: the inhibition was 2.63% (inactive).

In the case of `CC(C)N(C(=O)CSc1nnc(NC2CC2)s1)c1ccccc1`, the inhibition is -0.35% (inactive).

Turning to `Cc1ccc(N(C(=O)CNC(=O)c2ccco2)C(C(=O)NC2CCCC2)c2ccncc2)cc1` (stereo not drawn), the inhibition was 3.58% (inactive).

Turning to `Cc1ccc(CNC(=O)CSc2nnc3c(n2)[nH]c2ccc(F)cc23)cc1`, the inhibition is 3.4% (inactive).

Turning to `CC/C(O)=C1\C(=O)CC(C)(C)CC1=NCCc1nc2ccccc2[nH]1`, the inhibition was -2.43% (inactive).

For `COc1ccc(C(CNC(=O)c2ccc(S(=O)(=O)Nc3ccccc3C)cc2)N2CCOCC2)cc1` (stereo not drawn), the inhibition was 33.2% (active).

Take `CC(=O)Nc1cccc(OCC(=O)/C=C2\N(C)c3ccccc3C2(C)C)c1`: the inhibition is 1.61% (inactive).

For the molecule `CC(=O)Nc1ccc(S(=O)(=O)Nc2ccc(N3CCCCC3)cc2)cc1`, the inhibition is 27.6% (active).

For `Cc1ccc(NC(=O)CN2CCCCC2)c2c1CC(C)(C)O2`, the inhibition is 1.85% (inactive).

For the molecule `CCCn1c(SCC(=O)c2ccc3c(c2)OCCO3)nnc1C(C)C`, the inhibition was 3.84% (inactive).

On to `CSc1nnc(SCc2nc3sc(C(=O)O)c(C)c3c(=O)[nH]2)s1`, for which the inhibition is 49.9% (active).

Turning to `COC(=O)c1ccc(C(NC(=O)OCc2ccccc2)/C(F)=C/[C@@H](C)C(=O)O)cc1` (stereo partly drawn), the inhibition is 6.41% (inactive).

`CN(C)S(=O)(=O)c1cccc(NC(=S)N/N=C/C(=O)c2ccccc2)c1`: the inhibition was 12.9% (inactive).

Take `O=C(CNC(=O)c1cc(=O)[nH]c2ccccc12)Nc1ccc(F)c(F)c1`: the inhibition is 0.37% (inactive).

As to `S=C(NCC1CCCO1)N1CCN(c2ccc(Cl)c(Cl)c2)CC1` (stereo not drawn), the inhibition is 14.9% (inactive).

In the case of `Cc1ccc(NC(=O)c2c(NC(=O)CCC(=O)O)sc3c2CCCCC3)cc1`, the inhibition was 24.6% (active).

Take `O=C(CNC(=O)c1ccccc1Br)NCCSc1ccc(Br)cc1`: the inhibition is 6.87% (inactive).

On to `O=C(Nc1ccc(-c2csc(Nc3cccc(C(F)(F)F)c3)n2)cc1)c1cccc(C(F)(F)F)c1`, for which the inhibition was 28.4% (active).

For the molecule `COc1ccc(CN2C3CCCC2CC(NC(=O)c2cccc(F)c2)C3)cc1` (stereo not drawn), the inhibition is 0.56% (inactive).

In the case of `CC(C)n1cnc2c(NCc3ccccc3)cc(OCC3CCN(C)CC3)cc21`, the inhibition was 11.1% (inactive).

For the molecule `N#Cc1ccccc1S(=O)(=O)N1CCN(C(=O)c2cc(-c3ccccc3)nn2-c2ccccc2)CC1`, the inhibition is 0.65% (inactive).

As for `Cc1ccc(-n2c(C)cc(/C=N/Nc3ccc([N+](=O)[O-])cn3)c2C)c(C)c1`, the inhibition was 8.84% (inactive).

Turning to `O=C(CC1N=C2c3ccccc3N=C(SCc3ccccc3Cl)N2C1=O)NCc1ccco1` (stereo not drawn), the inhibition is 6.79% (inactive).

Regarding `CCn1c(SCC(=O)N/N=C/c2ccccc2OCC(=O)O)nnc1-c1ccc(C(C)(C)C)cc1`, the inhibition was 11.4% (inactive).

For `CCCCCCSc1ccc([C@@H]2[C@H]3C(=O)N(CC)C(=O)[C@H]3[C@]3(C(=O)OC)CCCCN23)cc1`, the inhibition was 6.84% (inactive).

Take `CCc1nnc(NC(=O)C2CC(=O)N(c3ccc4c(c3)OCCO4)C2)s1` (stereo not drawn): the inhibition was 2.68% (inactive).

Consider `COc1ccc(N2CCN(C3CC(=O)N(c4ccc5c(c4)OCCO5)C3=O)CC2)cc1` (stereo not drawn), for which the inhibition was -4.08% (inactive).

For `NS(=O)(=O)c1ccc(CNC(=O)c2cccc(Oc3ccccc3)c2)cc1`, the inhibition is 4.17% (inactive).

Regarding `Cc1cc(C)n(C(=O)c2ccc(C)c(S(=O)(=O)N3CCOCC3)c2)n1`, the inhibition is 2.24% (inactive).

Regarding `Cc1c(C(=O)OCC(=O)N(CCC#N)c2ccccc2)oc2c1ccc1ccccc12`, the inhibition was -0.27% (inactive).

As to `O=C(Nc1nc(-c2ccco2)c(-c2ccco2)s1)c1ccco1`, the inhibition is 43% (active).

As for `C=CCn1c(=S)[nH]c2nc3c(cc2c1=O)COC(C)(C)C3`, the inhibition is -1.93% (inactive).

As for `COc1ccc(NC(=O)CNC(=O)Cc2ccccc2)cc1OC`, the inhibition is 1.61% (inactive).

As to `Cc1ccccc1Nc1nnc(SCC(=O)c2cc3ccccc3o2)s1`, the inhibition is 2.17% (inactive).

Regarding `CN(C)c1ccc(C(=S)N2CCN(C(=S)Nc3ccc(Cl)cc3)CC2)cc1`, the inhibition was 1.77% (inactive).

Turning to `CN(CCOc1ccccc1)C(=O)c1cc(-c2ccco2)nc2ccccc12`, the inhibition was 17.3% (inactive).

For the molecule `COc1ccc(N2CC(NS(=O)(=O)c3ccc4ccccc4c3)CC2=O)cc1` (stereo not drawn), the inhibition was 4.81% (inactive).

In the case of `COc1cc(NC(=O)CCS(=O)(=O)c2ccc3c(c2)oc(=O)n3C)cc(OC)c1`, the inhibition was 3.91% (inactive).

Take `CN=C1S/C(=C\c2c(OC)cc(OC)cc2OC)C(=O)N1C`: the inhibition is -0.42% (inactive).

As for `COc1ccc(C)cc1-n1nnnc1SCc1nc2ccccc2c(=O)[nH]1`, the inhibition is -13.6% (inactive).

Take `COc1cccc(CNC(=O)CCC2CCCN(C(=O)c3ccc(F)c(Cl)c3)C2)c1` (stereo not drawn): the inhibition is 42.8% (active).

In the case of `COc1ccccc1C(=O)NC(=S)Nc1ccccc1N1CCCCC1`, the inhibition was 5.28% (inactive).

On to `CN(c1ccccc1)c1ccc(/C=c2\s/c(=C(/C#N)C(=O)C(C)(C)C)n(Cc3ccco3)c2=O)cc1`, for which the inhibition was -0.46% (inactive).

Regarding `O=C(Cn1ncc2c3ccccc3n(Cc3ccccc3)c2c1=O)NCc1ccccn1`, the inhibition is -0.14% (inactive).

As for `Cc1cccc(C)c1NC(=O)CNC(=O)C1CCCC1`, the inhibition was -3.74% (inactive).

In the case of `Cn1nc(C(C)(C)C)c([N+](=O)[O-])c1C(N)=O`, the inhibition is -0.25% (inactive).

As to `COc1cc(C(=O)Nc2oc(-c3ccccc3)c(-c3ccccc3)c2C#N)cc(OC)c1OC`, the inhibition was 4.29% (inactive).

In the case of `Cc1ccc(C(=O)NC23CC4CC(CC(C4)C2)C3)c(Cl)c1`, the inhibition was 5.48% (inactive).

In the case of `COCC1CCCN(Cc2nc(-c3ccc4c(c3)OCO4)no2)C1` (stereo not drawn), the inhibition was 0.91% (inactive).

In the case of `O=C(O)c1cccc(NC(=S)N/N=C/c2c[nH]c3ccccc23)c1`, the inhibition is 26.4% (active).

With `COC(=O)c1sc(N2CCN(Cc3ccccc3)CC2)nc1N`, the inhibition is 5.95% (inactive).

Regarding `Cc1cc(C)cc(OCC(=O)OCC(=O)NC2CCCC2)c1`, the inhibition is 21.4% (inactive).

For the molecule `Cc1ccc(C)c(NC(=O)CCC(=O)NNC(=O)c2cccs2)c1`, the inhibition is 4.49% (inactive).

As to `COc1cccc(NS(=O)(=O)c2ccc3[nH]cc(C(=O)NCCCOC(C)C)c(=O)c3c2)c1`, the inhibition was 29% (active).

Consider `COc1ccc(CC(=O)Nc2nc(-c3ccc(F)c(F)c3)cs2)cc1OC`, for which the inhibition is -1.93% (inactive).

Take `O=C(Nc1ccc(Cl)cc1)C1c2cccc[n+]2CC(=O)N1Cc1ccc2c(c1)OCO2` (stereo not drawn): the inhibition was 25.9% (active).

`CCSC1=C(C#N)C(=O)n2c1cc1c2CCCC1`: the inhibition is 8.15% (inactive).

`CCCCN1C(=O)/C(=C/C=C2/C=Cc3ccccc3N2CC)SC1=S`: the inhibition is -3.21% (inactive).

As to `Cc1ccccc1-n1c(SCC(=O)Nc2cccc3ccccc23)nc(O)cc1=O`, the inhibition is 45.7% (active).

Turning to `COc1ccc(OC)c(Nc2nc(-c3ccc(O)c(O)c3)cs2)c1`, the inhibition is 49.9% (active).

Turning to `COC(=O)c1c(NC(C)=O)sc(C(=O)Nc2ccccc2OC)c1C`, the inhibition is -5.75% (inactive).

On to `O=C(C1CCN(Cc2ccc(Cl)cc2)CC1)N1CCN(Cc2ccc3c(c2)OCO3)CC1`, for which the inhibition was 6.74% (inactive).

Turning to `COc1ccc(NC(=O)C(NC(C)=O)C(=O)NCc2ccccc2Cl)cc1` (stereo not drawn), the inhibition is -2.3% (inactive).

`CC(=O)N1CCc2cc(Br)cc(S(=O)(=O)CCC(=O)Nc3c(C)n(C)n(-c4ccccc4)c3=O)c21`: the inhibition is 7.96% (inactive).

For the molecule `Cc1ccc(C)c(NC(=S)NNC(=S)Nc2ccc(C(C)C)cc2)c1`, the inhibition was 22.5% (inactive).

As to `CC(C)N(C(=O)[C@H]1C[C@H](CC(=O)NC(C)(C)C)C(=O)N2CCc3c([nH]c4ccc(Cl)cc34)[C@]12C)C(C)C`, the inhibition is 3.29% (inactive).

As for `O=C(COC(=O)c1ccc(Oc2ccccc2)cc1)Nc1nnc(-c2ccccc2)o1`, the inhibition was 25% (active).

With `COc1ccc2c(-c3ccccc3)cc(SCC(=O)N(C)C3CCS(=O)(=O)C3)nc2c1` (stereo not drawn), the inhibition is 34% (active).
